# S1P3 antag: S1P3 (human) receptor antagonism; Q99500; CHO S1P3 NFAT-BLA reporter, FRET fluorescence, antagonist mode; inhibition, % at 4.98 µM; actives 0.27% (n = 170,000); AID 485;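 active = inhibition above the plate cutoff, the mean inhibition of test wells on that plate plus 3 SD, cut at about 28% in these data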;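 also: cells challenged with S1P at its EC80 of 0.8 µM; blue over green emission ratio from cleaved BLA substrate after 4 h stimulation; 0% = S1P-stimulated wells and 100% = unstimulated DMSO-only wells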
# Target sequence (Q99500 whole entry, looked up): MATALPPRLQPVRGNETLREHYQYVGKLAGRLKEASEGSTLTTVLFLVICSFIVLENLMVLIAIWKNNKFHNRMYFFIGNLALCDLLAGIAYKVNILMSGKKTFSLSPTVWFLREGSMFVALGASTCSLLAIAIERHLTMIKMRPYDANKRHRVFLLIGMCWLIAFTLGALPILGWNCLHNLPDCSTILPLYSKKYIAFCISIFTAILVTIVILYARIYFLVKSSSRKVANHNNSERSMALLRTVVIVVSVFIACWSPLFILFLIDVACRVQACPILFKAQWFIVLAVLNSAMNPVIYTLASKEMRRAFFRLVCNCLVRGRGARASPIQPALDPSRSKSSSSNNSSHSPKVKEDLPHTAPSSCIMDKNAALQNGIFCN
# S1P4 antagonist: blocks the human S1P4 receptor | inhibition, % at 4.98 µM | AID 1510 | actives 0.26% (n = 220,000) | O95977 | S1P4-expressing cells, antagonist mode, reporter read-out; in the data active = inhibition above about 29%;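 also: 0% = wells stimulated with agonist and 100% = vehicle wells without agonist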
# PGE2 EP2 inh: inhibitors of human EP2 prostaglandin E2 receptor | C6 glioma cells expressing human EP2, cAMP TR-FRET; cells stimulated with saturating PGE2 | actives 0.52% (n = 260,000) | inhibition, % at 25 µM | AID 1422;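 active = percent inhibition above 40 after rounding to a whole number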;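 also: rat C6 glioma host cells with rolipram phosphodiesterase inhibitor present; the protocol text gives 20 µM as final concentration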
# S1P4 ag: activates the human S1P4 receptor; O95977; S1P4-expressing cell line, agonist reporter assay; activation, % at 4.98 µM; actives 0.35% (n = 220,000); AID 1509; in the data active = activation above about 11%;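 also: 0% = DMSO vehicle and 100% = reference agonist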
# EP2 mod: EP2 receptor (human) modulation; induction, % at 25 µM; P43116; actives 0.83% (n = 260,000); AID 940; EP2-expressing cells, cAMP HTRF FRET, PGE2 co-stimulation;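 active = compounds whose cAMP rise, as percent of the full-agonist control response, exceeds 60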;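 also: rat C6 glioma line stably carrying human EP2 under a CMV promoter; the protocol text gives 20 µM as final concentration; 100% = response of wells given 1 µM PGE2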
# Pf gamet viab: inhibitors of late stage P. falciparum gametocyte viability; P. falciparum stage V gametocytes, ATP luminescence, 24 h; actives 0.065% (n = 150,000); AID 743093; inhibition, % at 10.9 µM;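 active = inhibition above the mean plus 3 SD of compounds within the control limits, set per campaign, cut at about 38% in these data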;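 also: 0% = DMSO wells and 100% = medium only without gametocytes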
# EP2 confirm: human EP2 receptor cAMP induction, negative in counter-screens; shares compounds with EP2 mod; C6 glioma EP2 cells, cAMP HTRF induction; plus low (about EC15) PGE2 agonist; calls only at 20 µM (by protocol); actives 47% (n = 1,300);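 active = cAMP induction above 50% in the main assay while under 30% in all four parallel counter assays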;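 also: rat C6 glioma cells stably expressing human EP2 receptor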
# * hit, by the source's call; i = inactive; / = no result given; + = active, no number. Most compounds without a hit are left out; they make up all but 1.9% or so of the library.
SMILES,S1P3 antag,S1P4 antagonist,PGE2 EP2 inh,S1P4 ag,EP2 mod,Pf gamet viab,EP2 confirm
CC1(C)Oc2ccc(C(=O)N3CCCC3)cc2N(CC(=O)N2CCCCC2)C1=O,/,/,9,/,3,/,/
CCc1nc(SCC(=O)c2ccc3c(c2)OCCO3)c2ccccc2n1,/,-14,14,-1,-50,/,/
Cc1cc(C)n(-c2nc(C)nc3c2cnn3-c2ccccc2)n1,-6,4,/,0,67*,/,+
CC(C)(C)NC(=O)CN1CCC(c2ccc(F)cc2)CC1,/,/,0,/,-27,/,/
CCc1ccc2[nH]c(=O)c(CN(CC3CCCO3)S(=O)(=O)c3ccc4c(c3)OCCO4)cc2c1 (stereo not drawn),/,/,10,/,-27,/,/
O=C(CSCCO)Nc1ccccc1,/,0,10,0,3,/,/
CN(Cc1c(C(=O)N2CCc3ccccc3C2)nc2ccc(Cl)cn12)C(C1CC1)C1CC1,-9,7,18,0,76*,-10,i
Cc1cc(SC(C)C(=O)O)nc2ccccc12 (stereo not drawn),-2,-22,12,2,68*,/,i
O=c1[nH]c2ccc(Cl)cc2c(-c2ccccc2)c1CN1CCOCC1,4,-17,6,-1,20,/,/
Cc1ccc(C(=O)O)cc1NC(=S)NC(=O)c1ccc(-c2ccccc2)cc1,2,3,9,-1,74*,0,+
N#Cc1c(NC(=O)CSc2ncnc3scc(-c4ccccc4)c23)sc2c1CCCC2,/,/,6,/,-7,/,/
CCCCc1nc(N2CCOCC2)c(C#N)c2c1CCCC2,/,1,11,-1,79*,2,i
CCOC(=O)c1c(-c2ccncc2)csc1N,-29,-12,10,0,9,10,/
Cc1ccc2cccc(NC(=O)c3ccc(Br)o3)c2n1,-21,6,10,0,87*,18,+
O=C(NCc1ccc(Cl)c(Cl)c1)C1CCCC1,/,/,/,/,/,-7,/
CCn1c(-c2ccccc2)c(C(=O)CCl)c2ccccc21,-6,9,12,1,78*,-1,+
CCOC(=O)CSc1nnc2n(C3CCCCC3)c(=O)c3c4c(sc3n12)CCCC4,/,2,6,-1,66*,/,i
COc1ccc(CC(=O)N2CCC(C(=O)c3nc4ccccc4s3)CC2)cc1OC,/,/,/,/,-60,/,/
CCCCOC(=O)Sc1nc2ccccc2o1,-40,-16,14,1,71*,-5,i
Cc1noc(C)c1CSc1ncnc2sc3c(c12)CCC3,18,-12,5,-1,68*,/,i
CCn1c2c(c3cc(OCC(C)C)ccc31)CCCC2=O,/,12,18,-3,74*,2,+
CC(/C=C1\SC(=S)N(C(C(=O)O)C(C)C)C1=O)=C\c1ccccc1 (stereo not drawn),-18,-21,10,1,61*,-6,+
COc1ccc(C(=O)Nc2sc(C(=O)N3CCCC3)c(C)c2C#N)cc1,/,/,11,/,-14,/,/
Brc1ccc(Cn2c(-c3cncs3)nc3ccccc32)cc1,/,-20,2,-3,70*,18,i
Cc1ccccc1CSCC(=O)Nc1ccccc1-c1ccccc1,1,-3,0,-2,81*,19,+
SMILES,S1P3 antag,S1P4 antagonist,PGE2 EP2 inh,S1P4 ag,EP2 mod,Pf gamet viab,EP2 confirm
CCCCn1c(-c2csc3c2CCCC3)n[nH]c1=S,/,-11,2,1,55,/,i
Cc1ccc(Cn2ccc(NC(=O)c3nn(C)cc3[N+](=O)[O-])n2)cc1,-11,-2,3,0,-42,-1,/
CCc1nc(N)c(C#N)c(-c2ccncc2)c1C,-24,-15,5,0,27,16,/
CN1CCN(CC(=O)N2c3ccccc3C(C)(c3ccccc3)CC2(C)C)CC1 (stereo not drawn),8,-4,9,1,19,/,/
CC(=O)N(C(C)=O)c1c(C)n(C)n(-c2ccccc2)c1=O,/,/,15,/,-21,/,/
CCc1nc(SCC(=O)Nc2nc3c(s2)CCCC3)c2ccccc2n1,/,0,12,-1,87*,-16,i
CCc1nn(CC(N)=O)c(=O)c2cc3sc(C)cc3n12,/,/,0,/,-11,/,/
CC(=O)c1ccc(Oc2cc(C)nc(NCc3ccccc3)n2)cc1,/,-8,7,2,15,2,/
COc1cc(OC)cc(C(=O)N2CCC(n3nnc4ccccc4c3=O)CC2)c1,/,/,9,/,-6,/,/
CCCn1c(=S)[nH]c2cc(C(=O)N3CCN(c4ccccc4OC)CC3)ccc2c1=O,/,-1,12,1,9,/,/
COc1ccccc1CNc1n[nH]c2nc(C)cc(C(F)(F)F)c12,/,/,5,/,-15,/,/
CCN1C(=O)C(c2ccc(O)cc2)(c2ccc(O)cc2)c2ccccc21,-19,-1,3,1,7,-1,/
O=C(/C(=C/O)N=Nc1ccccc1Cl)c1ccccc1,-16,-1,5,0,69*,2,+
Cc1ccc(-n2c(SCCN3CCOCC3)nnc2-c2ccncc2)cc1,/,/,21,/,-10,/,/
CCN1CCCC1CNC(=O)C(=O)NCc1ccc2c(c1)OCO2 (stereo not drawn),/,/,3,/,-20,/,/
Cn1c(=O)[nH]c(=O)c2c1nc(CN1CCN(c3cccc(Cl)c3)CC1)n2Cc1ccccc1Cl,-10,-11,6,-1,69*,/,i
Cc1cccc(-c2csc(N)c2C(=O)OC(C)C)c1,/,-9,9,1,96*,/,+
Cc1cc2c(cc1C)[n+](C)cn2CC(O)COc1ccc(F)cc1 (stereo not drawn),/,/,10,/,2,/,/
CCOC(=O)c1cnn(-c2nc(-c3ccc(F)cc3)cs2)c1C(F)(F)F,/,-23,8,1,65*,-36,i
CCCOC(=O)c1ccc(NC(=O)c2cn(CC)c3nc(C)ccc3c2=O)cc1,/,-3,/,0,67*,/,i
O=C(CSc1ncnc2c1cnn2-c1ccccc1)Nc1ccccc1Br,/,/,1,/,-42,/,/
COc1ccc(-c2nn(C)c3sc(C(=O)NCc4ccco4)cc23)cc1OC,33,-14,12,0,4,/,/
CN(C)c1ccc(-c2nnn(CC(=O)N(C)C3CCCCC3)n2)cc1,/,/,10,/,-16,/,/
COC(=O)COc1ccc(S(=O)(=O)N2CCN(c3ccccc3)CC2)cc1,-25,21,13,1,-84,/,/
O=C(COc1ccc(Cl)cc1)Nc1cccc2ncccc12,/,/,8,/,-54,/,/
